Reference: the supplement of paper PMC10849652
About 8,800 targets were measured; listed, in parts, are those with a hit and a random draw of the rest. About 0.5% of all pairs of compound and target were hits.

Assays:
Assay in all cases: log2 fold change, soluble protein after heating vs DMSO (PISA); higher = thermal stabilisation; K562 lysate, 10 uM; active = over 0.2 and 3.5 SD of the protein, either way, in both replicates (recomputed)
vemurafenib = compound: CCCS(=O)(=O)Nc1ccc(F)c(C(=O)c2c[nH]c3ncc(-c4ccc(Cl)cc4)cc23)c1F [vemurafenib]
Method in brief: (§1)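 K562 pellets were dounce-homogenised in PBS pH 7.4 with 1 mM MgCl2, and the crude extract at 1 mg/mL protein was treated with 10 μM compound for 30 min. Aliquots were heated for 3 min across 48°C-58°C, pooled, and brought to 0.5% NP-40 at 4°C; soluble protein was the supernatant after 21,000xg for 90 min. Soluble protein was quantified by TMTpro 16plex LC-MS/MS with channel sums equalised, and reported as log2 fold change in thermal stability against DMSO controls, with values from duplicates.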

[1] = compound: CCCS(=O)(=O)Nc1ccc(F)c(C(=O)c2c[nH]c3ncc(Cl)cc23)c1F
Method in brief: as §1

barasertib = compound: CCN(CCCOc1ccc2c(Nc3cc(CC(=O)Nc4cccc(F)c4)[nH]n3)ncnc2c1)CCOP(=O)(O)O [barasertib]
Method in brief: as §1

[2] = compound: CC[C@@H]1C(=O)N(C)c2cnc(Nc3ccc(C(=O)NC4CCN(C)CC4)cc3OC)nc2N1C1CCCC1
Method in brief: as §1

volasertib = compound: CC[C@@H]1C(=O)N(C)c2cnc(Nc3ccc(C(=O)N[C@H]4CC[C@H](N5CCN(CC6CC6)CC5)CC4)cc3OC)nc2N1C(C)C [volasertib]
Method in brief: as §1

[3] = compound: CCn1c(C(=O)N(C2CC2)C2CC2)cc2c3c(ncn3C)c(Nc3cc(C)n(C)n3)nc21
Method in brief: as §1

[4] = compound: CCn1cc(-c2ccnc3[nH]c(-c4cccc(CN(C)C)c4)cc23)c(-c2ccc(NC(=O)N(C)C)cc2)n1
Method in brief: as §1

[5] = compound: CN1CCC(CNc2ccc3ncc(-c4cccc(OC(F)(F)F)c4)n3n2)CC1
Method in brief: as §1

saracatinib = compound: CN1CCN(CCOc2cc(OC3CCOCC3)c3c(Nc4c(Cl)ccc5c4OCO5)ncnc3c2)CC1 [saracatinib]
Method in brief: as §1

sotrastaurin = compound: CN1CCN(c2nc(C3=C(c4c[nH]c5ccccc45)C(=O)NC3=O)c3ccccc3n2)CC1 [sotrastaurin]
Method in brief: as §1

Measured: log2 fold change

PPP3CA isoform 2 (UniProt Q08209)
inactive: vemurafenib -0.008 | [1] -0.037 | barasertib 0.025 | [2] 0.046 | volasertib -0.005 | [3] 0.032 | [4] 0.115 | [5] -0.182 | saracatinib 0 | sotrastaurin -0.005

PPCDC (UniProt Q96CD2)
Sequence of UniProt Q96CD2 (Q96CD2 whole entry, looked up): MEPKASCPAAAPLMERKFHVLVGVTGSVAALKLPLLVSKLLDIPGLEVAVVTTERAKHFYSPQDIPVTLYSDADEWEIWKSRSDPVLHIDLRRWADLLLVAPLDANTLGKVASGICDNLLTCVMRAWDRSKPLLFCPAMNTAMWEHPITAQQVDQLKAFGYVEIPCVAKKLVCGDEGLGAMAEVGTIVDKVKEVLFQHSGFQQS
inactive: vemurafenib 0.1 | [1] 0.003 | barasertib 0.066 | [2] 0.047 | volasertib 0.006 | [3] 0.008 | [4] -0.342 | [5] 0.165 | saracatinib 0.018 | sotrastaurin 0.038

QKI (UniProt Q96PU8)
inactive: vemurafenib -0.006 | [1] 0.024 | barasertib -0.027 | [2] 0.087 | volasertib -0.021 | [3] 0.001 | [4] -0.196 | [5] 0.107 | saracatinib 0.047 | sotrastaurin 0

PLEKHO2 (UniProt Q8TD55)
inactive: vemurafenib 0.034 | [1] 0.247 | barasertib 0.161 | [2] 0.068 | volasertib 0.151 | [3] 0.126 | [4] 0.136 | [5] 0.016 | saracatinib 0.278 | sotrastaurin -0.054

POLR2G (UniProt P62487)
inactive: vemurafenib -0.014 | [1] 0.02 | barasertib -0.003 | [2] 0.03 | volasertib 0.023 | [3] 0 | [4] 0.025 | [5] 0.05 | saracatinib 0.016 | sotrastaurin 0.011

PHACTR4 isoform 2 (UniProt Q8IZ21)
Sequence of UniProt Q8IZ21 (Q8IZ21 whole entry, looked up): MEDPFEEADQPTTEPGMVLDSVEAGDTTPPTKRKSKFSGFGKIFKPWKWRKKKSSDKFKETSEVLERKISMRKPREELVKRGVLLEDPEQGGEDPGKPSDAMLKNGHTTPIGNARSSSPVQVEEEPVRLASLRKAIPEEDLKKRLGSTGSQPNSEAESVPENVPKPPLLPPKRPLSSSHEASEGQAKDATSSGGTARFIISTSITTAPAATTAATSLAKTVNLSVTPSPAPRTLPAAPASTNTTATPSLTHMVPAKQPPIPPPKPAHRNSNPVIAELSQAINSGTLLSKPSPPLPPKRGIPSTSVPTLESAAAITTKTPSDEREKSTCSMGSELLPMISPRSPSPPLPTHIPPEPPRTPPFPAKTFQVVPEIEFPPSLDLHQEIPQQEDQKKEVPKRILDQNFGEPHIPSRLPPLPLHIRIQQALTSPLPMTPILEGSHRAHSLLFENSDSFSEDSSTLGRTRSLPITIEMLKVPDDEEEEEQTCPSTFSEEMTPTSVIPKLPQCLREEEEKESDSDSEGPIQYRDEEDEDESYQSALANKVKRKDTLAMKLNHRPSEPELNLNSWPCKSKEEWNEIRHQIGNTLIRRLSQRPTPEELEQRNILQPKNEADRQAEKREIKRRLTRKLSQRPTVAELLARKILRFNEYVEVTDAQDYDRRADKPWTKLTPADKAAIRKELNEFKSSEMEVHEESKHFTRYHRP
active: [4] 0.836
inactive: vemurafenib 0.011 | [1] 0.011 | barasertib -0.008 | [2] 0.065 | volasertib 0.023 | [3] -0.003 | [5] -0.178 | saracatinib 0 | sotrastaurin 0.013

PCBP3 (UniProt P57721)
inactive: vemurafenib 0.021 | [1] -0.007 | barasertib -0.007 | [2] -0.003 | volasertib 0.006 | [3] -0.011 | [4] -0.062 | [5] 0.032 | saracatinib 0.014 | sotrastaurin -0.047

PWP1 (UniProt Q13610)
inactive: vemurafenib -0.09 | [1] 0.019 | barasertib 0.012 | [2] -0.032 | volasertib -0.004 | [3] -0.023 | [5] -0.039 | saracatinib 0.01 | sotrastaurin -0.021
active: [4] 0.62

PDCD10 (UniProt Q9BUL8)
inactive: vemurafenib -0.021 | [1] -0.002 | barasertib 0.006 | [2] -0.012 | volasertib 0.007 | [3] 0 | [5] 0.029 | saracatinib 0.016 | sotrastaurin 0.04
active: [4] -0.269

PES1 (UniProt O00541)
inactive: vemurafenib 0.009 | [1] 0.023 | barasertib -0.019 | [2] -0.074 | volasertib -0.04 | [3] 0.017 | [4] -0.043 | [5] 0.052 | saracatinib 0.007 | sotrastaurin 0.028

PIK3R2 (UniProt O00459)
inactive: vemurafenib -0.032 | [1] 0 | barasertib -0.002 | [2] 0.128 | volasertib -0.003 | [3] 0.071 | [4] -0.018 | [5] 0.289 | saracatinib -0.014 | sotrastaurin 0.091

PHF14 (UniProt O94880)
inactive: vemurafenib 0.079 | [1] -0.127 | barasertib -0.046 | [2] 0.341 | volasertib 0.004 | [3] -0.02 | saracatinib -0.047

POLR2B (UniProt P30876)
inactive: vemurafenib 0.021 | [1] -0.004 | barasertib 0.039 | [2] -0.049 | volasertib -0.074 | [3] 0.01 | [4] -0.029 | [5] 0.017 | saracatinib 0.016 | sotrastaurin 0.024

POLR2M (UniProt P0CAP2)
Sequence of UniProt P0CAP2 (P0CAP2 whole entry, looked up): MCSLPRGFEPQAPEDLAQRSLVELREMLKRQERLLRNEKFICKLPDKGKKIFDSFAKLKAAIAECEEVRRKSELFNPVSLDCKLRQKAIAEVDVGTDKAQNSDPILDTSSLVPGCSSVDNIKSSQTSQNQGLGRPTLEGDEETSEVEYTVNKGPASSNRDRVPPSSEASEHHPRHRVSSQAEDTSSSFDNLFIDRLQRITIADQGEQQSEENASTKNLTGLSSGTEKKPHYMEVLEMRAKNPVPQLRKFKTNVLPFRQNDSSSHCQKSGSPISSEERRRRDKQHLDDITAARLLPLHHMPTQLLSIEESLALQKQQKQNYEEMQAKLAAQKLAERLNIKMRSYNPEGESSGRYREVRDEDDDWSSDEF
inactive: vemurafenib 0.014 | [1] 0.02 | barasertib 0.021 | [2] -0.108 | volasertib -0.024 | [3] 0.008 | [4] -0.055 | [5] 0.067 | saracatinib -0.007 | sotrastaurin 0.041

PPP1R12B isoform 6 (UniProt O60237)
inactive: vemurafenib 0.08 | [1] 0.036 | barasertib -0.046 | [2] 0.133 | volasertib -0.029 | [3] -0.209 | saracatinib -0.047 | sotrastaurin -0.057

PUF60 isoform 2 (UniProt Q9UHX1)
active: [4] 1.25
inactive: vemurafenib -0.126 | [1] 0.101 | barasertib -0.057 | [2] 0.047 | volasertib 0.021 | [3] -0.062 | [5] -0.115 | sotrastaurin -0.043

PRKCSH (UniProt P14314)
inactive: vemurafenib 0.01 | [1] -0.009 | barasertib -0.009 | [2] 0.007 | volasertib 0.04 | [3] 0.025 | [4] 0.007 | [5] -0.003 | saracatinib 0.011 | sotrastaurin 0.018

PDCD6IP isoform 2 (UniProt Q8WUM4)
Sequence of UniProt Q8WUM4 (Q8WUM4 whole entry, looked up): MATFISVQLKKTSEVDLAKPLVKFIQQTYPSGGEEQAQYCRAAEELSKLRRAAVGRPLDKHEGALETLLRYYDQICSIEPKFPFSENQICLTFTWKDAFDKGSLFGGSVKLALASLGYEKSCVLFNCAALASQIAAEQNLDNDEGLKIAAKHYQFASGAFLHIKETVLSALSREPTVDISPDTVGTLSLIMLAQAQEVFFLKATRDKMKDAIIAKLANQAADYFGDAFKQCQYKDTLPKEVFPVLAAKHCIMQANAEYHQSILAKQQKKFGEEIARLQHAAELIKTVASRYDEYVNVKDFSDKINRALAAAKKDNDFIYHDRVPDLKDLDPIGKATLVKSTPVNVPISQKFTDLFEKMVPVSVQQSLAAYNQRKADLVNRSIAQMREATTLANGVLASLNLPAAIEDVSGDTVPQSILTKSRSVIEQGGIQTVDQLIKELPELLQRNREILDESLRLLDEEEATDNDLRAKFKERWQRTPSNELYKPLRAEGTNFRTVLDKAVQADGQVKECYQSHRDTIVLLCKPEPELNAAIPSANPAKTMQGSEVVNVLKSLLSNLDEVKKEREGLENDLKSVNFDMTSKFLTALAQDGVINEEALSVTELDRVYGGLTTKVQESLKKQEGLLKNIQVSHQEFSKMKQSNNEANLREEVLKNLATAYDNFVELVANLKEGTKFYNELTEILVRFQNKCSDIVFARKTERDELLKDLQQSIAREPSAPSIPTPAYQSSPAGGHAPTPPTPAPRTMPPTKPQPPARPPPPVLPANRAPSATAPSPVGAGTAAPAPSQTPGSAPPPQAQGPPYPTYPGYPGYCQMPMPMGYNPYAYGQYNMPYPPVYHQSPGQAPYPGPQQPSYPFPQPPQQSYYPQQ
inactive: vemurafenib -0.018 | [1] -0.005 | barasertib -0.008 | [2] -0.036 | volasertib -0.022 | [3] 0.032 | [4] 0.071 | [5] -0.054 | saracatinib 0.011 | sotrastaurin 0.003

PYCR2 (UniProt Q96C36)
Sequence of UniProt Q96C36 (Q96C36 whole entry, looked up): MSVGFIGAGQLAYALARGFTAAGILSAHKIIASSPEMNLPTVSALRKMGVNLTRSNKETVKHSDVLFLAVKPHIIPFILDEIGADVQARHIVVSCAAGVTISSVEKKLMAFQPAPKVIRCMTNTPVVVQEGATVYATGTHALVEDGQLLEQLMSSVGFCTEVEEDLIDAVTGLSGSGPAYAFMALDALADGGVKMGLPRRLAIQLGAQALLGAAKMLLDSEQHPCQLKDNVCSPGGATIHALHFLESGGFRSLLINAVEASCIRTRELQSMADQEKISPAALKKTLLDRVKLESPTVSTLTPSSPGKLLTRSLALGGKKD
inactive: vemurafenib 0.004 | [1] -0.005 | barasertib 0.006 | [2] 0.036 | volasertib 0.016 | [3] -0.001 | [4] 0.099 | [5] 0.012 | saracatinib -0.012 | sotrastaurin -0.014

PREP (UniProt P48147)
inactive: vemurafenib 0.028 | [1] 0.011 | barasertib -0.003 | [2] -0.025 | volasertib -0.025 | [3] 0.023 | [4] 0.008 | [5] -0.013 | saracatinib 0.005 | sotrastaurin 0.001

PDE2A (UniProt O00408)
inactive: [1] -0.015 | barasertib -0.015 | [2] -0.215 | volasertib 0.041 | [3] -0.173 | [4] -0.135 | [5] 0.023 | saracatinib -0.042 | sotrastaurin 0.039
active: vemurafenib 0.374

PTPN2 (UniProt P17706)
Sequence of UniProt P17706 (P17706 whole entry, looked up): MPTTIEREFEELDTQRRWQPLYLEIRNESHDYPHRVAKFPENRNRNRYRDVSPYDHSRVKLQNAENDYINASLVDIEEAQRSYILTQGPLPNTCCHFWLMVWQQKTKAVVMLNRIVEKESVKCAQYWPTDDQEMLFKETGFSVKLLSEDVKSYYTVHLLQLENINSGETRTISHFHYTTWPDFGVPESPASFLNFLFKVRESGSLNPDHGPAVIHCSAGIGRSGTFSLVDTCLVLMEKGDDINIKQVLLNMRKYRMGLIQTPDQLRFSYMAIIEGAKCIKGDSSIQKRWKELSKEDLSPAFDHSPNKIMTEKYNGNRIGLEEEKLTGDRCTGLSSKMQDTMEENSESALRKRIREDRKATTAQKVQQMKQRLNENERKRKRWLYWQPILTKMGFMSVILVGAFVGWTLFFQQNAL
inactive: vemurafenib 0.027 | [1] -0.017 | barasertib 0.051 | [2] -0.028 | volasertib 0 | [3] 0.005 | [4] -0.084 | [5] -0.031 | saracatinib -0.052 | sotrastaurin 0.011

PIKFYVE (UniProt Q9Y2I7)
inactive: vemurafenib -0.022 | [1] 0.042 | barasertib 0.26 | [2] -0.036 | volasertib -0.047 | [3] 0.04 | [4] -0.056 | [5] 0.038 | saracatinib 0.054 | sotrastaurin 0.038

POLR3E (UniProt Q9NVU0)
Sequence of UniProt Q9NVU0 (Q9NVU0 whole entry, looked up): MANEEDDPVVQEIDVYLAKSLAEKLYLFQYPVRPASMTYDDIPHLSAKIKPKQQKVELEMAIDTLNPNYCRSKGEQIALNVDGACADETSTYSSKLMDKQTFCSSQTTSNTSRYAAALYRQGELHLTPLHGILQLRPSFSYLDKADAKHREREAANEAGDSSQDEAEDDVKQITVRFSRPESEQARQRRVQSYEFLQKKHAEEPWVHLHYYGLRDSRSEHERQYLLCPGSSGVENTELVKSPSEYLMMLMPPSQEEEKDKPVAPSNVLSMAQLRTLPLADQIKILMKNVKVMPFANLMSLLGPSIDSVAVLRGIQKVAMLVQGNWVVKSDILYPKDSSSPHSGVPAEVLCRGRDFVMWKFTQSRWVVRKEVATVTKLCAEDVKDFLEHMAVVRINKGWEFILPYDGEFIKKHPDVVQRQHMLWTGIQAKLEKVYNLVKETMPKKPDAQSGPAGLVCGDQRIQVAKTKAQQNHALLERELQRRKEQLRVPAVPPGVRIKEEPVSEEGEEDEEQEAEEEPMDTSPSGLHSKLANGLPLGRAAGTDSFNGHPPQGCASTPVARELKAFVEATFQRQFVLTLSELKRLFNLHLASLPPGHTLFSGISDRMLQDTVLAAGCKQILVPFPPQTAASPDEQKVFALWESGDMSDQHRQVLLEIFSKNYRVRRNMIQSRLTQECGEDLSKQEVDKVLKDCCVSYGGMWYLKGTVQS
inactive: vemurafenib 0.011 | [1] 0.02 | barasertib 0.003 | [2] 0.018 | volasertib -0.004 | [3] -0.012 | [4] 0.035 | [5] 0.012 | saracatinib 0.017 | sotrastaurin 0.048

PFKP (UniProt Q01813)
Sequence of UniProt Q01813 (Q01813 whole entry, looked up): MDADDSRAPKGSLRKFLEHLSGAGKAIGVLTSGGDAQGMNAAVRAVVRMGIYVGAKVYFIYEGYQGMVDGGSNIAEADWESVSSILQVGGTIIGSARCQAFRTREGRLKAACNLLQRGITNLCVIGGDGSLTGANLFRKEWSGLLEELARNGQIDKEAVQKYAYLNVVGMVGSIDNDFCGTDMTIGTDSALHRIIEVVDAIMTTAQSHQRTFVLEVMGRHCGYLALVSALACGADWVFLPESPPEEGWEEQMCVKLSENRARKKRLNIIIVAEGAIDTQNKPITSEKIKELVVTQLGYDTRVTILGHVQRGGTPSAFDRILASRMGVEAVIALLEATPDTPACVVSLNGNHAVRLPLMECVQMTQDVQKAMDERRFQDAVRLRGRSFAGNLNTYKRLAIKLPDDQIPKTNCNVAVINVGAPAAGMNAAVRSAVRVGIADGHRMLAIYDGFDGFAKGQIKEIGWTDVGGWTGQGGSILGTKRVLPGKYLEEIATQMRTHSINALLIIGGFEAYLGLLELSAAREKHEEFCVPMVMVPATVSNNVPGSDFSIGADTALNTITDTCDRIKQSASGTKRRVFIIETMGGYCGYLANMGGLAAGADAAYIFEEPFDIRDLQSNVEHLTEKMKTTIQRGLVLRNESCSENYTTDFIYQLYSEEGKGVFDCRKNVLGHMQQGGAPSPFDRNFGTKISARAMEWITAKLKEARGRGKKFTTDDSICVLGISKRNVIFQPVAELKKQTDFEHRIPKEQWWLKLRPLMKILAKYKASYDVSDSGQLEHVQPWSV
inactive: vemurafenib -0.047 | [1] -0.056 | barasertib 0.018 | [2] -0.005 | volasertib 0.015 | [3] -0.007 | [4] 0.052 | [5] -0.033 | saracatinib 0.008 | sotrastaurin -0.025

PRKD3 (UniProt O94806)
active: [4] -0.876
inactive: vemurafenib -0.148 | [1] -0.057 | barasertib 0.161 | [2] -0.25 | volasertib -0.06 | [3] -0.143 | [5] 0.219 | sotrastaurin 0.086

PRKCD (UniProt Q05655)
inactive: vemurafenib -0.006 | [1] -0.118 | barasertib 0.057 | [2] 0.008 | volasertib -0.041 | [3] -0.014 | [4] 0.012 | [5] 0.021 | saracatinib -0.005 | sotrastaurin 0.058

PYURF (UniProt Q96I23)
Sequence of UniProt Q96I23 (Q96I23 whole entry, looked up): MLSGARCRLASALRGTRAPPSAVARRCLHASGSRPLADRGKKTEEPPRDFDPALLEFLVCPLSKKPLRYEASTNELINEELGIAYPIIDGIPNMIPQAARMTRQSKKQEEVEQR
inactive: vemurafenib -0.048 | [1] -0.003 | barasertib -0.049 | [2] 0.103 | volasertib 0.059 | [3] 0.042 | [4] -0.03 | [5] -0.002 | saracatinib -0.013 | sotrastaurin -0.034

PRKRA (UniProt O75569)
inactive: vemurafenib -0.012 | [1] 0.031 | barasertib -0.042 | [2] -0.082 | volasertib -0.052 | [3] 0.041 | [4] 0 | [5] -0.016 | saracatinib 0.03 | sotrastaurin 0.009

PPM1H (UniProt Q9ULR3)
Sequence of UniProt Q9ULR3 (Q9ULR3 whole entry, looked up): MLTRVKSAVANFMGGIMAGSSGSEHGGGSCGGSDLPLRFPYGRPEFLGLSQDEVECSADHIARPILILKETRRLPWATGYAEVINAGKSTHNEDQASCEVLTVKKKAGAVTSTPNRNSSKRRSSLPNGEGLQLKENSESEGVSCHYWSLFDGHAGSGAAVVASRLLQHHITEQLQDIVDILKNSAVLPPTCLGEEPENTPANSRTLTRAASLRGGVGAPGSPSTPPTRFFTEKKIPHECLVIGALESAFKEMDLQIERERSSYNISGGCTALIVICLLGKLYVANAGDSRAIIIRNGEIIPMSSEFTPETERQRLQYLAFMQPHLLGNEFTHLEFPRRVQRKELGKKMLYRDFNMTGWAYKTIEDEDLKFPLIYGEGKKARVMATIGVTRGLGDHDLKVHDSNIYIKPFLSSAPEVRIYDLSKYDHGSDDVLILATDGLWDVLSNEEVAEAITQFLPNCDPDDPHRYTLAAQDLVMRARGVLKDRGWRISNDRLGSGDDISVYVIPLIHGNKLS
inactive: vemurafenib 0.066 | [1] -0.001 | barasertib 0 | [2] 0.103 | volasertib 0.025 | [3] 0 | [4] -0.079 | [5] 0.041 | saracatinib -0.062 | sotrastaurin 0.022
